From PubChem BioAssay (Tox21)
Results filed as inconclusive are left out. The source made the active and inactive calls. Unless noted, calls follow the shape of the dose curve; as a rule, active = well fitted curve in the direction sought with a large enough effect in the repeat runs; inconclusive = weak or mixed curves; inactive = no such curve, though single readings can be large; an effect the other way counts as inactive or inconclusive.

What was measured:
[1] = A CellTox Green Cytotoxicity Assay to monitor cytotoxicity in HepG2 cells - 0 hour (AID 1224882); also: nearly all actives have a fitted effect of over 35% in size
Procedure, shortened: (§1)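 First, HepG2 cells (600/well) mixed with reagent were plated; second, after 5 h at 37 C they received compounds via pintool; third, fluorescence was measured at 0 h through 40 h at 8 h intervals.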

[2] = A CellTox Green Cytotoxicity Assay to monitor cytotoxicity in HepG2 cells - 32 hour (AID 1224883); also: nearly all actives have a fitted effect of over 50% in size
Procedure, shortened: as §1

[3] = A CellTox Green Cytotoxicity Assay to monitor cytotoxicity in HEK293 cells - 8 hour (AID 1224884); also: nearly all actives have a fitted effect of over 35% in size
Procedure, shortened: (§2)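 Dead-cell fluorescence measured kinetically: asymmetric cyanine dye, HEK293, 600 cells/well, 5 h settle, 23 nL cpd/DMSO, 37 C, reads 0–40 h every 8 h.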

[4] = qHTS RealTime-Glo MT Cell Viability Assay in HepG2 cells - 16 hour (AID 1224885); also: nearly all actives have a fitted effect of over 50% in size
Procedure, shortened: (§3)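 qHTS, HepG2, 600 cells/well, RealTime-Glo (NanoLuc + prosubstrate) added with cells; 5 h preincubation; DMSO compound addition; 37 C; luminescence at 0/8/16/24/32/40 h.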

[5] = qHTS RealTime-Glo MT Cell Viability Assay in HEK293 cells - 24 hour (AID 1224886); also: nearly all actives have a fitted effect of over 50% in size; also: potency is read from the fitted curve at half-maximal effect; as to activity change, negative = cytotoxicity: top concentration of the series differs between compounds
Procedure, shortened: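 Assay medium contained NanoLuc luciferase plus cell-permeant prosubstrate, added with HEK293 cells at 600 cells/well. After 5 h at 37 C/5% CO2 compounds were added; plates stayed at 37 C for 40 h with serial luminescence reads.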

[6] = qHTS RealTime-Glo MT Cell Viability Assay in HEK293 cells - 8 hour (AID 1224887); also: top concentration of the series differs between compounds; nearly all actives have a fitted effect of over 50% in size
Procedure, shortened: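 600 HEK293 cells per well, dispensed already mixed with RealTime-Glo MT reagents. Compound dosing came 5 h later. The same wells were read for luminescence at 0, 8, 16, 24, 32 and 40 h of exposure at 37 C.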

[7] = A CellTox Green Cytotoxicity Assay to monitor cytotoxicity in HEK293 cells - 16 hour (AID 1224888); also: nearly all actives have a fitted effect of over 35% in size
Procedure, shortened: as §2

[8] = qHTS RealTime-Glo MT Cell Viability Assay in HepG2 cells - 0 hour (AID 1224889); also: nearly all actives have a fitted effect of over 50% in size
Procedure, shortened: as §3

[9] = A CellTox Green Cytotoxicity Assay to monitor cytotoxicity in HepG2 cells - 8 hour (AID 1224890); also: nearly all actives have a fitted effect of over 45% in size
Procedure, shortened: as §1

[10] = qHTS assay to identify small molecule antagonists of the estrogen receptor alpha (ER-alpha) signaling pathway using the BG1 cell line in the presence of 0.1 nM 17-beta-estradiol - cell viability counter screen (AID 1259241); also: nearly all actives have a fitted effect of over 40% in size; also: potency is read from the fitted curve at half-maximal effect
Procedure, shortened: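 Estradiol-stimulated (0.1 nM) VM7Luc4E2 cells exposed to compounds 22 hr; viability measured by fluorescence of cleaved CellTiter-Fluor substrate after 30 min.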

[11] = qHTS assay to identify small molecule antagonists of the androgen receptor (AR) signaling pathway using the MDA cell line in the presence of 0.5 nM R1881 - cell viability counter screen (AID 1259242); also: nearly all actives have a fitted effect of over 45% in size
Procedure, shortened: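 qHTS format. MDA-kb2 (MMTV-luc, AR/GR responsive) + cpd + 0.5 nM R1881 final, 16 hr 37C/0% CO2 → CellTiter-Fluor 30 min → fluorescence intensity.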

[12] = target: Estrogen receptor (Homo sapiens) (UniProt P03372); experiment: qHTS assay to identify small molecule antagonists of the estrogen receptor alpha (ER-alpha) signaling pathway using the BG1 cell line in the presence of 0.1 nM 17-beta-estradiol (AID 1259244); also: nearly all actives have a fitted effect of over 50% in size; also: potency is read from the fitted curve at half-maximal effect
Procedure, shortened: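 Reporter is a stably transfected luciferase under four estrogen responsive elements in VM7Luc4E2 cells expressing native full-length ER-alpha; inhibition of 0.1 nM (final) 17beta-estradiol-driven signal over 22 h is read by luminescence.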

[13] = qHTS assay to identify small molecule phospholipidosis (PLD) inducers (AID 1259344; active = well fitted curve in the direction sought with a large enough effect; an effect the other way counts as inactive or inconclusive)
Procedure, shortened: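 Phospholipid accumulation was scored by imaging: fixed, Hoechst-counterstained HepG2 cells stained with LipidTOX Red after 24 h compound exposure at 37 C. Read-outs were pit count and pit intensity per well or per cell, with amiodarone and DMSO controls.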

[14] = qHTS assay to identify small molecule HDAC inhibitors (AID 1259364);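 also: wild-type HCT-116 cells with endogenous class I/II HDAC activity; top concentration of the series differs between compounds; nearly all actives have a fitted effect of over 45% in size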
Procedure, shortened: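 Quantitative high-throughput format: overnight-seeded HCT-116 cells got compounds for 2 hr at 37C; HDAC-Glo I/II reagent added, 30 min RT, luminescence measured.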

[15] = qHTS assay to identify small molecule HDAC inhibitors - cell viability counter screen (AID 1259365)
Procedure, shortened: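 After overnight seeding at 1,500 cells per well, wild-type HCT-116 cultures took up compounds in DMSO for 2hr at 37 C. Viable cell content came from luminescence with CellTiter-Glo.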

[16] = qHTS assay to identify small molecule agonists of the sonic hedgehog signaling (Shh) pathway - cell viability counter screen (AID 1259366); also: nearly all actives have a fitted effect of over 50% in size; also: potency is read from the fitted curve at half-maximal effect
Procedure, shortened: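 Same-well cytotoxicity read. Gli1-Luc reporter 3T3 cells; compounds 24hr, 37C/5% CO2; CellTiter-Fluor fluorescence.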

[17] = qHTS assay to identify small molecule antagonists of the sonic hedgehog signaling (Shh) pathway - cell viability counter screen (AID 1259367); also: nearly all actives have a fitted effect of over 55% in size; also: potency is read from the fitted curve at half-maximal effect
Procedure, shortened: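 Viability was read by CellTiter-Fluor fluorescence in the same wells, reagent added 23 hr into compound treatment and incubated 1 hr at 37C. The 3T3 Gli1-Luc reporter cells (2,000/well) received conditioned medium after compound and ran 24 hr.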

[18] = qHTS assay to identify small molecule agonists of the sonic hedgehog signaling (Shh) pathway (AID 1259368; calls by dose curve;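 also: NIH/3T3-derived 3T3Gli1-Luc cells carrying a stable Gli1-driven firefly luciferase reporter; series mostly up to about 92 µM; nearly all actives have a fitted effect of over 15% in size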)
Procedure, shortened: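 Quantitative high-throughput format using a Gli1-driven firefly luciferase reporter line derived from NIH/3T3 cells. After a 24 hr compound treatment at 37 C and 5% CO2, luminescence reported Gli1 response element activity.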

[19] = qHTS assay to identify small molecule antagonists of the sonic hedgehog signaling (Shh) pathway (AID 1259369; calls by dose curve; also: nearly all actives have a fitted effect of over 45% in size; also: potency is read from the fitted curve at half-maximal effect)
Procedure, shortened: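 Stable Gli1-Luc reporter NIH/3T3 clone; quantitative HTS in stimulated mode with conditioned medium. Luminescence measured after 24hr compound treatment at 37 C.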

[20] = target: Androgen receptor (Homo sapiens) (UniProt P10275); experiment: qHTS assay to identify small molecule antagonists of the androgen receptor (AR) signaling pathway using the MDA cell line in the presence of 0.5 nM R1881 (AID 1259243); also: nearly all actives have a fitted effect of over 50% in size; also: potency is read from the fitted curve at half-maximal effect
Procedure, shortened: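 Antagonist mode quantitative HTS in MDA-kb2 MMTV-luciferase cells, agonist R1881 at 0.5 nM final, 16 hr exposure at 37C and 0% CO2, luminescent detection.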
% is scaled to controls: 0 for no effect and ±100 for the full control effect.

Sequence of Estrogen receptor (Homo sapiens) (P03372 whole entry, looked up): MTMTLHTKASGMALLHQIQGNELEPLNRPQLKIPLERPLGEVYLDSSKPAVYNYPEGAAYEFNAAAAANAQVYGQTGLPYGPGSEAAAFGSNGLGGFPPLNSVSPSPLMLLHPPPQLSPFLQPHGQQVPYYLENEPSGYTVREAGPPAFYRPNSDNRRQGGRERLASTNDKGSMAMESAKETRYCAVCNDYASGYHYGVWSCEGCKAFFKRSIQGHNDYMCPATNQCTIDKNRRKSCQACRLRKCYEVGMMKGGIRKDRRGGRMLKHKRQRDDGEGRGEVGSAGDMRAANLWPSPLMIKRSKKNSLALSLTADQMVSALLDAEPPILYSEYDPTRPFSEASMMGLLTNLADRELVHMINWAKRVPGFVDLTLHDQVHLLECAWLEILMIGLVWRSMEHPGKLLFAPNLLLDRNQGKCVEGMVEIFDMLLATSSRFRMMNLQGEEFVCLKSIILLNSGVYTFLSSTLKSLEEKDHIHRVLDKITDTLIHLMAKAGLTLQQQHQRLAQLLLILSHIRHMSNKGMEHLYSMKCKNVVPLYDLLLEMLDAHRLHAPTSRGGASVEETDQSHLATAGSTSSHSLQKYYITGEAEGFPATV
Sequence of Androgen receptor (Homo sapiens) (P10275 whole entry, looked up): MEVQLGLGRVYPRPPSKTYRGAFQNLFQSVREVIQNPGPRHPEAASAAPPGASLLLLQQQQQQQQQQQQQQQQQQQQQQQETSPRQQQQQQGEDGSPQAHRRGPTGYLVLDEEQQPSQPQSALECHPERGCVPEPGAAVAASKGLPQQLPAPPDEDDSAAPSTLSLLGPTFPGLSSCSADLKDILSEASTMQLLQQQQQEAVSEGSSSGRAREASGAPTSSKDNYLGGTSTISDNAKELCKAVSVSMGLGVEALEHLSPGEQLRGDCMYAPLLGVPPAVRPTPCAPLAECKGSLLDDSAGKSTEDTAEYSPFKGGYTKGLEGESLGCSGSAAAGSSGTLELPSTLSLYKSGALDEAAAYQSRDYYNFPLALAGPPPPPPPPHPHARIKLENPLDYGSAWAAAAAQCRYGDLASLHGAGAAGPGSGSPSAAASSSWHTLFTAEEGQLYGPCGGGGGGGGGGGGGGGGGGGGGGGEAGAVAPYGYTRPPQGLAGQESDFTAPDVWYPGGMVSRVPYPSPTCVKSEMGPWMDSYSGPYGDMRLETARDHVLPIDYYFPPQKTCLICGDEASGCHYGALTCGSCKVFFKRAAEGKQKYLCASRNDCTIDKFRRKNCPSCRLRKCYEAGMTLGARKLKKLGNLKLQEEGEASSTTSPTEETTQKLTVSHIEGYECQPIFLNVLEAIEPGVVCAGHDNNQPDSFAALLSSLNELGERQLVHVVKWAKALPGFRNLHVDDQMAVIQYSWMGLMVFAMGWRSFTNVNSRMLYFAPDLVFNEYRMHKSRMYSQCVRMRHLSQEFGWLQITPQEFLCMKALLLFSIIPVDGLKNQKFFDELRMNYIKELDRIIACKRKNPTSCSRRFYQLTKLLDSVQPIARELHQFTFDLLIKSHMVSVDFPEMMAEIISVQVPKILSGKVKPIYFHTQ

NCC(=O)O
inactive: cytotoxicity [1] 6.15% [at 15.8 µM] | cytotoxicity increase [2] 1.6% [at 15.8 µM] | cytotoxicity increase [3] 12.2% [at 15.8 µM] | activity change, negative = cytotoxic [4] 8.2% [at 15.8 µM] | activity change, negative = cytotoxicity [5] 3.07% [at 15.8 µM] | activity change, negative = cytotoxicity [6] 10.2% [at 15.8 µM] | activity change [7] -1.23% [at 15.8 µM, stronger effect = higher value] | activity change, negative = cytotoxicity [8] 5.3% [at 15.8 µM] | cytotoxicity increase [9] 1.21% [at 15.8 µM] | activity change, negative = cytotoxicity [10] -1.87% [at 19 µM] | viability change, negative = cytotoxic [11] -5.8% [at 19 µM] | Potency [12] | Potency [13] | activity change, negative = inhibition [14] -0.526% [at 19 µM] | activity change, negative = cytotoxicity [15] 4.81% [at 19 µM] | viability change, negative = cytotoxic [16] -1.71% [at 19 µM] | viability change, negative = cytotoxic [17] 1.33% [at 19 µM] | activity change [18] -0.0794% [at 18.9 µM] | activity change, negative = inhibition [19] 20.6% [at 19 µM]

COc1cccc(N(C)C(=S)Oc2ccc3c(c2)CCCC3)n1
inactive: Potency [1] | Potency [2] | Potency [3] | Potency [4] | Potency [5] | Potency [6] | Potency [7] | Potency [8] | Potency [9] | Potency [10] | Potency [11] | Potency [12] | Potency [14] | Potency [15] | Potency [16] | Potency [17] | outcome [18]

O=C1C(O)=C(O)C(=O)C(O)=C1O
inactive: Potency [1] | Potency [2] | Potency [3] | Potency [4] | Potency [5] | Potency [6] | Potency [7] | Potency [8] | Potency [9] | Potency [10] | Potency [11] | Potency [12] | Potency [13] | Potency [14] | Potency [15] | Potency [16] | Potency [17] | outcome [18] | Potency [19]

CC[N+](C)(CC)CCOC(=O)C(O)(c1ccccc1)C1CCCCC1 (stereo not drawn)
inactive: Potency [1] | Potency [2] | Potency [3] | Potency [4] | Potency [5] | Potency [6] | Potency [7] | Potency [8] | Potency [9] | Potency [10] | Potency [11] | Potency [12] | Potency [13] | Potency [14] | Potency [15] | Potency [16] | outcome [18] | Potency [19]

CCN(CC)CCNC(=O)c1cc(Br)c(N)cc1OC
inactive: Potency [1] | Potency [2] | Potency [3] | Potency [4] | Potency [5] | Potency [6] | Potency [7] | Potency [8] | Potency [9] | Potency [10] | Potency [11] | Potency [12] | Potency [14] | Potency [15] | Potency [16] | Potency [17] | outcome [18] | Potency [19]

Cc1ncc(CO)c(C=O)c1O
inactive: Potency [1] | Potency [2] | Potency [3] | Potency [4] | Potency [5] | Potency [6] | Potency [7] | Potency [8] | Potency [9] | Potency [10] | Potency [11] | Potency [12] | Potency [14] | Potency [15] | Potency [16] | Potency [17] | outcome [18]

CCCCCCCCCCCc1ccccc1
inactive: Potency [1] | Potency [2] | Potency [3] | Potency [4] | Potency [5] | Potency [6] | Potency [7] | Potency [8] | Potency [9] | Potency [10] | Potency [11] | Potency [12] | Potency [14] | Potency [15] | Potency [16] | Potency [17] | outcome [18]

C=C(C)C(=O)OCCO
inactive: Potency [1] | Potency [2] | Potency [3] | Potency [4] | Potency [5] | Potency [6] | Potency [7] | Potency [8] | Potency [9] | Potency [10] | Potency [11] | Potency [12] | Potency [14] | Potency [15] | Potency [16] | Potency [17] | outcome [18]

C[C@@H](c1ncncc1F)C(O)(Cn1cncn1)c1ccc(F)cc1F (stereo partly drawn)
inactive: Potency [1] | Potency [2] | Potency [3] | Potency [4] | Potency [5] | Potency [6] | Potency [7] | Potency [8] | Potency [9] | Potency [10] | Potency [11] | Potency [20] | Potency [12] | Potency [13] | Potency [14] | Potency [15] | Potency [16] | Potency [17] | outcome [18] | Potency [19]

Cc1nn(C)c(Oc2ccccc2)c1/C=N/OCc1ccc(C(=O)OC(C)(C)C)cc1
active: Potency [5] 4.9 nM | Potency [10] 13.7 nM | Potency [20] 27.3 nM | Potency [12] 12.2 nM | Potency [19] 27.3 nM
inactive: Potency [1] | Potency [2] | Potency [3] | Potency [4] | Potency [6] | Potency [7] | Potency [8] | Potency [9] | Potency [14] | Potency [15] | Potency [16] | Potency [17] | outcome [18]

CCCCC1=NC2(CCCC2)C(=O)N1Cc1ccc(-c2ccccc2-c2nn[nH]n2)cc1
active: Potency [16] 4220 nM | Potency [17] 6680 nM
inactive: Potency [1] | Potency [2] | Potency [3] | Potency [4] | Potency [5] | Potency [6] | Potency [7] | Potency [8] | Potency [9] | Potency [11] | Potency [12] | Potency [13] | Potency [14] | Potency [15] | outcome [18] | Potency [19]

CCC(CC)Nc1ccc(C)c(C)c1
inactive: Potency [1] | Potency [2] | Potency [3] | Potency [4] | Potency [5] | Potency [6] | Potency [7] | Potency [8] | Potency [9] | Potency [10] | Potency [11] | Potency [12] | Potency [14] | Potency [15] | Potency [16] | outcome [18]

CCCCCCCC/C=C\CCCCCCCC(=O)OCC
inactive: Potency [1] | Potency [2] | Potency [3] | Potency [4] | Potency [5] | Potency [6] | Potency [7] | Potency [8] | Potency [9] | Potency [10] | Potency [11] | Potency [14] | Potency [15] | Potency [16] | Potency [17] | outcome [18] | Potency [19]

CC(C)(C)Cl
inactive: Potency [1] | Potency [2] | Potency [3] | Potency [4] | Potency [5] | Potency [6] | Potency [7] | Potency [8] | Potency [9] | Potency [11] | Potency [12] | Potency [14] | Potency [15] | Potency [16] | Potency [17] | outcome [18] | Potency [19]
